# The supplement of paper PMC6089552
# “And” between values parts separate entries of the source, which are not always exact repeats. Identical values can stand only once. Hit rate of the full screen: of about 3,200 compounds, about 300 (9.4%) showed activity. The sample holds actives, similar compounds and a random draw of the others, so the mix is not that of the screen.
# Test system: A673/TR/shEF
# Assay: cell viability (LOESS-normalised, relative to median of negative controls) (log2 ratio); higher = more viable cells (less compound effect), active = hit call of the paper (over 3 MAD below the median)
# Details: treatment time: 72 h
# How it was run: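 For three days, A673/TR/shEF Ewing sarcoma cells in 384-well plates (1,500 per well) were treated with library compounds at two or more concentrations or with DMSO controls, after doxycycline had been added or withheld 24 h beforehand to induce EWS-FLI1 shRNA knockdown. Viability was read by CellTiter-Glo luminescence on an Envision reader. The data were LOESS-corrected per plate, divided by the median of negative controls and log2-transformed.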
# [1] = 0.25 µM, library screen: screen1, EWS-FLI1 expression: high (no doxycycline)
# [2] = 0.25 µM, library screen: screen1, EWS-FLI1 expression: low (doxycycline-induced shRNA knockdown)
# [3] = 2.5 µM, library screen: screen1, EWS-FLI1 expression: high (no doxycycline)
# [4] = 2.5 µM, library screen: screen1, EWS-FLI1 expression: low (doxycycline-induced shRNA knockdown)
# [5] = 0.25 µM, library screen: screen2, EWS-FLI1 expression: high (no doxycycline)
# [6] = 0.25 µM, library screen: screen2, EWS-FLI1 expression: low (doxycycline-induced shRNA knockdown)
# [7] = 2.5 µM, library screen: screen2, EWS-FLI1 expression: high (no doxycycline)
# [8] = 2.5 µM, library screen: screen2, EWS-FLI1 expression: low (doxycycline-induced shRNA knockdown)
smiles,measurement,setting,value
COc1ccc2c(c1)O[C@@H]1COc3cc(OC)c(OC)cc3[C@@H]1C2=O,cell viability (log2),[1],-0.0338 (inactive)
same,cell viability (log2),[2],0.0823 (inactive)
same,cell viability (log2),[3],-0.0122 (inactive)
same,cell viability (log2),[4],-0.0233 (inactive)
CC(=O)O[C@@H]1C[C@H]2C(C)(C)C(=O)[C@@H]3O[C@@H]3[C@]2(C)[C@H]2CC[C@@]3(C)[C@H](c4ccoc4)OC(=O)[C@H]4O[C@]43[C@@]21C,cell viability (log2),[1],0.0357 (inactive)
same,cell viability (log2),[2],0.0669 (inactive)
same,cell viability (log2),[3],0.155 (inactive)
same,cell viability (log2),[4],0.138 (inactive)
CC(=O)c1c(O)c(C)c(O)c2c1oc1c(C(C)=O)c(O)c(C)c(O)c12,cell viability (log2),[1],0.0278 (inactive)
same,cell viability (log2),[2],-0.0408 (inactive)
same,cell viability (log2),[3],0.0533 (inactive)
same,cell viability (log2),[4],0.172 (inactive)
COc1cc2c(cc1OC)[C@@H]1C(=O)c3c(cc4c(c3O)C=CC(C)(C)O4)O[C@@H]1CO2,cell viability (log2),[1],-0.0181 (inactive)
same,cell viability (log2),[2],-0.000972 (inactive)
same,cell viability (log2),[3],-0.392 (active)
same,cell viability (log2),[4],-0.0174 (inactive)
COc1c(CC(=O)c2cc3c(cc2O)OC(C)(C)C(O)C3)ccc2c1C=CC(C)(C)O2 (stereo not given),cell viability (log2),[1],0.0608 (inactive)
same,cell viability (log2),[2],-0.00504 (inactive)
same,cell viability (log2),[3],0.0765 (inactive)
same,cell viability (log2),[4],0.0703 (inactive)
COc1cc(C(=O)N2CCOCC2)c([N+](=O)[O-])cc1OC,cell viability (log2),[1],0.0993 (inactive)
same,cell viability (log2),[2],0.0316 (inactive)
same,cell viability (log2),[3],0.0928 (inactive)
same,cell viability (log2),[4],-0.0159 (inactive)
COc1ccc(OC)c(C2NC(=O)NC(C)=C2C(=O)Nc2ccccc2Cl)c1 (stereo not given),cell viability (log2),[1],0.0793 (inactive)
same,cell viability (log2),[2],0.107 (inactive)
same,cell viability (log2),[3],0.0921 (inactive)
same,cell viability (log2),[4],0.116 (inactive)
NC(=O)NC(=O)Cc1ccccc1,cell viability (log2),[1],0.103 (inactive)
same,cell viability (log2),[2],0.215 (inactive)
same,cell viability (log2),[3],0.184 (inactive)
same,cell viability (log2),[4],0.139 (inactive)
COCCOC(=O)C1=C(C)NC2=C(C(=O)CCC2)C1c1ccc(C)s1 (stereo not given),cell viability (log2),[1],-0.0698 (inactive)
same,cell viability (log2),[2],0.0631 (inactive)
same,cell viability (log2),[3],0.0308 (inactive)
same,cell viability (log2),[4],0.207 (inactive)
NNCCc1ccccc1,cell viability (log2),[1],0.0542 (inactive)
same,cell viability (log2),[2],0.11 (inactive)
same,cell viability (log2),[5],0.136 (inactive)
same,cell viability (log2),[6],-0.0727 (inactive)
same,cell viability (log2),[3],0.2 (inactive)
same,cell viability (log2),[4],0.188 (inactive)
same,cell viability (log2),[7],-0.435 (active)
same,cell viability (log2),[8],-0.392 (active)
CCOc1cccc(C(=O)c2ccc(O)c(O)c2O)c1,cell viability (log2),[1],0.0703 (inactive)
same,cell viability (log2),[2],0.005 (inactive)
same,cell viability (log2),[3],0.0783 (inactive)
same,cell viability (log2),[4],0.0694 (inactive)
CCN(CCCc1ccccc1)CCCc1ccccc1,cell viability (log2),[1],0.0709 (inactive)
same,cell viability (log2),[2],0.129 (inactive)
same,cell viability (log2),[3],0.11 (inactive)
same,cell viability (log2),[4],0.151 (inactive)
COC(=O)C1=C(C)N=C2SCCC(=O)N2C1c1ccc(OC)cc1 (stereo not given),cell viability (log2),[1],0.0178 (inactive)
same,cell viability (log2),[2],0.0759 (inactive)
same,cell viability (log2),[3],0.0162 (inactive)
same,cell viability (log2),[4],0.0699 (inactive)
COc1ccc(CN2CCN(Cc3ccc([N+](=O)[O-])cc3)CC2)cc1OC,cell viability (log2),[1],0.0472 (inactive)
same,cell viability (log2),[2],0.118 (inactive)
same,cell viability (log2),[3],0.097 (inactive)
same,cell viability (log2),[4],0.0942 (inactive)
CCOC(=O)c1oc2c(OC)c(O)cc(O)c2c(=O)c1-c1cc(OC)c(OC)c(OC)c1,cell viability (log2),[1],0.036 (inactive)
same,cell viability (log2),[2],0.0305 (inactive)
same,cell viability (log2),[3],-0.00359 (inactive)
same,cell viability (log2),[4],-0.108 (inactive)
CC(C)=CCc1c(O)c(C(=O)CC(C)C)c2oc(=O)cc(-c3ccccc3)c2c1O,cell viability (log2),[1],0.0516 (inactive)
same,cell viability (log2),[2],0.00347 (inactive)
same,cell viability (log2),[3],0.107 (inactive)
same,cell viability (log2),[4],0.0124 (inactive)
COc1c2c(cc3ccoc13)C(=O)[C@H]1c3cc4c(cc3OC[C@H]1O2)OCO4,cell viability (log2),[1],0.0834 (inactive)
same,cell viability (log2),[2],0.0158 (inactive)
same,cell viability (log2),[3],0.0793 (inactive)
same,cell viability (log2),[4],-0.0539 (inactive)
CC(C)=CCC/C(C)=C/CC/C(C)=C/CO,cell viability (log2),[1],0.153 (inactive)
same,cell viability (log2),[2],0.0866 (inactive)
same,cell viability (log2),[3],0.208 (inactive)
same,cell viability (log2),[4],0.106 (inactive)
CC(C)(O)[C@H]1CC[C@]2(C)[C@H]3CC[C@@H]4[C@@]5(C)CCCC(C)(C)[C@@H]5[C@@H](O)C[C@@]4(C)[C@]3(C)CC[C@@H]12,cell viability (log2),[1],0.0136 (inactive)
same,cell viability (log2),[2],0.0775 (inactive)
same,cell viability (log2),[3],0.0306 (inactive)
same,cell viability (log2),[4],0.112 (inactive)
COc1cccc(N2C(=O)C(=Cc3cccc(O)c3)SC2=S)c1,cell viability (log2),[1],0.113 (inactive)
same,cell viability (log2),[2],0.0758 (inactive)
same,cell viability (log2),[3],0.133 (inactive)
same,cell viability (log2),[4],0.182 (inactive)
Cc1cc(Nc2ccc(O)cc2)n2c(nc3ccccc32)c1C#N,cell viability (log2),[1],0.079 (inactive)
same,cell viability (log2),[2],0.0759 (inactive)
same,cell viability (log2),[3],0.0987 (inactive)
same,cell viability (log2),[4],0.0687 (inactive)
COc1cc(C2NC(=S)NC(C)=C2C(=O)Nc2cccc(Cl)c2)cc(OC)c1OC (stereo not given),cell viability (log2),[1],0.123 (inactive)
same,cell viability (log2),[2],0.0893 (inactive)
same,cell viability (log2),[3],0.204 (inactive)
same,cell viability (log2),[4],0.0553 (inactive)
CC(C)CCCC(C)C1CCC2C3CC=C4CC(=O)CCC4(C)C3CCC12C (stereo not given),cell viability (log2),[1],0.0196 (inactive)
same,cell viability (log2),[2],0.0967 (inactive)
same,cell viability (log2),[3],0.0967 (inactive)
same,cell viability (log2),[4],0.133 (inactive)
CCCCC(CC)CN=C(N)NC(N)=NCCCCCCN=C(N)NC(N)=NCC(CC)CCCC (stereo not given),cell viability (log2),[1],0.103 (inactive) and 0.0973 (inactive)
same,cell viability (log2),[2],0.044 (inactive) and 0.0691 (inactive)
same,cell viability (log2),[3],0.127 (inactive) and 0.022 (inactive)
same,cell viability (log2),[4],0.0795 (inactive) and 0.0454 (inactive)
CC1(O)/C=C\C=C(\CO)C2CC(C)(C)C2(O)CC1 (stereo not given),cell viability (log2),[1],0.0666 (inactive)
same,cell viability (log2),[2],0.000836 (inactive)
same,cell viability (log2),[3],0.128 (inactive)
same,cell viability (log2),[4],0.00974 (inactive)
CC1(C)COC(CC(=O)O)CN1 (stereo not given),cell viability (log2),[1],0.11 (inactive)
same,cell viability (log2),[2],0.00312 (inactive)
same,cell viability (log2),[3],0.108 (inactive)
same,cell viability (log2),[4],0.0408 (inactive)
COc1ccc(-c2coc3cc(O)ccc3c2=O)cc1,cell viability (log2),[1],-0.6 (active)
same,cell viability (log2),[2],0.0672 (inactive)
same,cell viability (log2),[3],0.234 (inactive)
same,cell viability (log2),[4],0.103 (inactive)
O=c1c(-c2ccc(O)cc2)coc2cc(O)ccc12,cell viability (log2),"0.025 µM, library screen: screen1, EWS-FLI1 expression: high (no doxycycline)",-0.0377 (inactive)
same,cell viability (log2),"0.025 µM, library screen: screen1, EWS-FLI1 expression: low (doxycycline-induced shRNA knockdown)",-0.0297 (inactive)
same,cell viability (log2),"0.103 µM, library screen: screen3, EWS-FLI1 expression: high (no doxycycline)",0.0817 (inactive)
same,cell viability (log2),"0.103 µM, library screen: screen3, EWS-FLI1 expression: low (doxycycline-induced shRNA knockdown)",0.0853 (inactive)
same,cell viability (log2),[1],0.184 (inactive)
same,cell viability (log2),[2],0.0911 (inactive)
same,cell viability (log2),[5],0.184 (inactive)
same,cell viability (log2),[6],0.099 (inactive)
same,cell viability (log2),"0.308 µM, library screen: screen3, EWS-FLI1 expression: high (no doxycycline)",0.12 (inactive)
same,cell viability (log2),"0.308 µM, library screen: screen3, EWS-FLI1 expression: low (doxycycline-induced shRNA knockdown)",0.0897 (inactive)
same,cell viability (log2),"0.926 µM, library screen: screen3, EWS-FLI1 expression: high (no doxycycline)",0.0631 (inactive)
same,cell viability (log2),"0.926 µM, library screen: screen3, EWS-FLI1 expression: low (doxycycline-induced shRNA knockdown)",0.0867 (inactive)
same,cell viability (log2),[3],0.11 (inactive)
same,cell viability (log2),[4],0.0867 (inactive)
same,cell viability (log2),[7],0.118 (inactive)
same,cell viability (log2),[8],0.117 (inactive)
same,cell viability (log2),"2.8 µM, library screen: screen3, EWS-FLI1 expression: high (no doxycycline)",0.137 (inactive)
same,cell viability (log2),"2.8 µM, library screen: screen3, EWS-FLI1 expression: low (doxycycline-induced shRNA knockdown)",0.123 (inactive)
same,cell viability (log2),"8.3 µM, library screen: screen3, EWS-FLI1 expression: high (no doxycycline)",0.161 (inactive)
same,cell viability (log2),"8.3 µM, library screen: screen3, EWS-FLI1 expression: low (doxycycline-induced shRNA knockdown)",0.0904 (inactive)
same,cell viability (log2),"25 µM, library screen: screen1, EWS-FLI1 expression: high (no doxycycline)",0.0121 (inactive)
same,cell viability (log2),"25 µM, library screen: screen1, EWS-FLI1 expression: low (doxycycline-induced shRNA knockdown)",0.0753 (inactive)
same,cell viability (log2),"25 µM, library screen: screen3, EWS-FLI1 expression: high (no doxycycline)",0.114 (inactive)
same,cell viability (log2),"25 µM, library screen: screen3, EWS-FLI1 expression: low (doxycycline-induced shRNA knockdown)",0.0782 (inactive)
COc1ccc(-c2coc3cc(OC)ccc3c2=O)cc1,cell viability (log2),[1],0.121 (inactive)
same,cell viability (log2),[2],0.0353 (inactive)
same,cell viability (log2),[3],0.128 (inactive)
same,cell viability (log2),[4],0.0908 (inactive)
